The panel holds about 83,000 compounds, 20% with a hit somewhere; the sample as a whole holds those more often.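 Step 1: grow cells in 96-well plates. Step 2: add test compound at a single concentration. Step 3: incubate 48 h. Step 4: record percent growth.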 Values without a mark were called inactive. Calls of active or inactive are those of the source. Rule for the calls: active = growth percent below 10; inactive = the rest.

Some test systems named below: SK-MEL-2 melanoma; EKVX NSCLC; SN12C renal; UO-31 renal; TK-10 renal; ACHN renal; CAKI-1 renal; A498 renal; CCRF-CEM leukemia; MOLT-4 leukemia.
Experiment in all cases: NCI-60 one-dose screen, 48 h (100 = growth as untreated, 0 = no growth, -100 = all killed)
Conditions in all cases: 10 µM unless noted

With `CC(=O)Oc1ccc(/C=C/C(=O)N[C@@H](Cc2ccccc2)C(O)C(=O)NCc2ccccc2)cc1OC(C)=O` (stereo not given in full), the growth with SK-MEL-2 melanoma was 110%; in the assay with EKVX NSCLC it was 90.6%; in the assay with SN12C renal it was 90.8%; with UO-31 renal, 38.8%; in the assay with TK-10 renal, 76.9%; in the assay with ACHN renal, 85.5%. Moreover, the growth is 71.3% with CAKI-1 renal, 115% in the assay with A498 renal, 44.9% in the assay with CCRF-CEM leukemia and 55.5% with MOLT-4 leukemia.

Regarding `CC1(c2cc3cc(Br)ccc3oc2=O)NC(=O)c2c(/C=C/C(=O)OC3CC4CCC3(C)C4(C)C)cccc2N1` (stereo not given), the growth is 92.7% with SK-MEL-2 melanoma; 62.1% in the assay on EKVX NSCLC; 75.5% in the assay with SN12C renal; 59.8% with UO-31 renal; 104% in the assay with TK-10 renal; 76.6% in the assay on ACHN renal. For the same compound, the growth is 78.2% in the assay with CAKI-1 renal, 142% with A498 renal, 82.2% in the assay with CCRF-CEM leukemia and 47% with MOLT-4 leukemia.

Take `CC(=O)Oc1ccccc1C(=O)[Se]C(=NC1CCCCC1)NC1CCCCC1`: the growth in the assay on SK-MEL-2 melanoma was -74.5% (active); in the assay with EKVX NSCLC, -97.6% (active); with SN12C renal, -99.3% (active); in the assay on UO-31 renal, -100% (active); in the assay on TK-10 renal, -98.8% (active); with ACHN renal it was -73.8% (active). Moreover, the growth in the assay on CAKI-1 renal was -97.7% (active); with A498 renal it was -5.3% (active); with CCRF-CEM leukemia it was 4.94% (active); in the assay on MOLT-4 leukemia it was -22.2% (active).

Take `CC12CC[C@@H]3[C@]4(C)COC(c5cn[nH]c5-c5ccc(Br)cc5)O[C@@H]4CC[C@@]3(C)[C@@H]1CC(C1=CCOC1=O)O2` (stereo not given in full): the growth in the assay on SK-MEL-2 melanoma is 52.4%; in the assay on EKVX NSCLC, 43.2%; in the assay on SN12C renal it was 57.5%; in the assay on UO-31 renal, 25.1%; with TK-10 renal, 54.6%; with ACHN renal, 47%. The growth with CAKI-1 renal is 43.3%; in the assay with A498 renal, 97.8%; in the assay with CCRF-CEM leukemia it was 51.4%; in the assay on MOLT-4 leukemia it was -0.166% (active).

As for `COc1cc2oc(-c3cccc(C(=O)Nc4ccc(Cl)cc4)c3)cc(=O)c2c(OCCNC(=O)[C@H](CO)NC(=O)OC(C)(C)C)c1OC`, the growth in the assay on SK-MEL-2 melanoma is -1.01% (active); with EKVX NSCLC, 24.1%; in the assay with SN12C renal, 16.4%; in the assay with UO-31 renal, 23.6%; with TK-10 renal it was 42.6%; in the assay on ACHN renal, 13.5%. Also, the growth in the assay with CAKI-1 renal was 19.1%; in the assay with A498 renal, 71.9%; in the assay on CCRF-CEM leukemia it was 8.05% (active); in the assay with MOLT-4 leukemia it was 5.42% (active).

As for `Cc1ccc(C2CC(c3ccc(S(=O)(=O)NCCNc4nc(Nc5ccc(F)cc5)nc(N(C)C)n4)cc3)=Nc3c(N)nc(N)nc3N2)cc1` (stereo not given), the growth with SK-MEL-2 melanoma is 76.9%; in the assay on EKVX NSCLC, 62.7%; in the assay with SN12C renal it was 74.2%; in the assay with UO-31 renal, 67.4%; with TK-10 renal, 96.5%; in the assay on ACHN renal, 61%. Besides, the growth in the assay with CAKI-1 renal is 76.9%; with A498 renal, 89.2%; in the assay on CCRF-CEM leukemia, 18.4%; in the assay on MOLT-4 leukemia, 4.77% (active).

Regarding `Nc1cc2ccccc2c(=O)n1NC(=O)c1ccc(I)cc1`, the growth was 102% with SK-MEL-2 melanoma; 94.2% in the assay with EKVX NSCLC; 107% with SN12C renal; 92% with UO-31 renal; 115% with TK-10 renal; 106% in the assay on ACHN renal. Besides, the growth in the assay on CAKI-1 renal is 83.6%; in the assay on A498 renal, 103%; with CCRF-CEM leukemia, 97.8%; in the assay with MOLT-4 leukemia, 99.2%.

`CCN1C(=O)N(CC)C2NNC(Sc3c(C(=O)O)c4ccccc4n(C4CCCC4)c3=O)=NC21` (stereo not given): the growth is 27% in the assay on SK-MEL-2 melanoma; 45.7% with EKVX NSCLC; 34.3% in the assay on SN12C renal; 46.8% with UO-31 renal; 80.1% with TK-10 renal; 25.7% with ACHN renal. In addition, the growth in the assay with CAKI-1 renal is 27.5%; with A498 renal, 102%; in the assay on CCRF-CEM leukemia it was 24.8%; with MOLT-4 leukemia, 24.1%.

As for `CC12CC[C@@H]3[C@]4(C)COC(c5cn[nH]c5-c5cccc(Br)c5)O[C@@H]4CC[C@@]3(C)[C@@H]1CC(C1=CCOC1=O)O2` (stereo not given in full), the growth in the assay on SK-MEL-2 melanoma is 31.6%; in the assay on EKVX NSCLC, 28.2%; with SN12C renal, 43.3%; with UO-31 renal, 14.9%; with TK-10 renal, 58.6%; in the assay with ACHN renal, 26.5%. Further, the growth in the assay on CAKI-1 renal is 39.9%; in the assay with A498 renal, 81.8%; with CCRF-CEM leukemia it was 9.66% (active); in the assay on MOLT-4 leukemia, 4.43% (active).

Consider `CCN1C(=O)/C(=N\N=C(/C)c2ccc3c(c2)Nc2ccccc2S3)c2cc(Cl)ccc21`, for which the growth with SK-MEL-2 melanoma was 70.8%; in the assay with EKVX NSCLC it was 40.1%; in the assay on SN12C renal, 58.9%; in the assay on UO-31 renal, 56.6%; with TK-10 renal, 72.1%; in the assay on ACHN renal, 24.6%. The growth with CAKI-1 renal is 48.1%; in the assay on A498 renal, 60.1%; in the assay on CCRF-CEM leukemia, 50.8%; in the assay on MOLT-4 leukemia, 37.4%.

For `O=C(Cn1c(/C=C/c2ccccc2)nc2ccccc2c1=O)Nc1ccccc1`, the growth was 94.7% in the assay on SK-MEL-2 melanoma; 124% with EKVX NSCLC; 31% in the assay on SN12C renal; 24.7% in the assay on UO-31 renal; 75.6% with TK-10 renal; 1.89% (active) with ACHN renal. Moreover, the growth was 8.48% (active) in the assay on CAKI-1 renal, -29.9% (active) in the assay on A498 renal, 71.4% in the assay with CCRF-CEM leukemia and 73% in the assay with MOLT-4 leukemia.

On to `N#Cc1c(-c2ccc(Br)cc2)nc2n[nH]c(-c3ccc(Br)cc3)c2c1-c1ccc(F)cc1`, for which the growth in the assay on SK-MEL-2 melanoma is 109%; in the assay with EKVX NSCLC, 70.7%; in the assay with SN12C renal it was 85.2%; with UO-31 renal it was 65.3%; in the assay with TK-10 renal it was 135%; in the assay on ACHN renal it was 91.2%. Also, the growth in the assay on CAKI-1 renal was 70.1%; with A498 renal, 163%; in the assay with CCRF-CEM leukemia, 102%; with MOLT-4 leukemia, 74.9%.

For `COc1ccc(/C=N/NC(=O)Cn2nc(Cc3ccc(OC)cc3)c3onc(C)c3c2=O)cc1`, the growth was 78.9% with SK-MEL-2 melanoma; 61.5% with EKVX NSCLC; 27.5% in the assay on SN12C renal; 44.6% with UO-31 renal; 79.4% with TK-10 renal; 12.8% in the assay with ACHN renal. Besides, the growth is -27.2% (active) with CAKI-1 renal, 48.1% in the assay on A498 renal, 75.5% with CCRF-CEM leukemia and 78.7% with MOLT-4 leukemia.

For the origin of these results see PubChem BioAssay (NCI).
